Experimental data: PubChem BioAssay AID651725 (National Center for Advancing Translational Sciences (NCATS), 2012)
The campaign covered roughly 360,000 compounds. About 2,000 (0.56%) were called active. Another 2% or so got no clear call; they are omitted. The entries come from a sample that favours actives as a whole. Unmarked numbers belong to inactive results. Cut-off read from the data, not from the text of the source: active = activity change below about -65%; inconclusive = mostly about -30% to -63%; inactive = weaker than that.

Target: Homeobox protein SIX1 (Homo sapiens) + Protein phosphatase EYA2 (Homo sapiens) (UniProt Q15475+O00167)
Assay: qHTS Assay for Inhibitors of the Six1/Eya2 Interaction
Settings: AlphaScreen GST-Six1/His-Eya2 binding, biochemical; hits give low values
Description: Its expression is low or undetectable in normal adult breast tissue but the gene is over-expressed in 50% of primary breast tumors and 90% of metastatic lesions. […] Similar to Six1, Eya2 is also not expressed in most normal adult tissues, but is reexpressed in cancers. The Six1-Eya interaction is essential for proliferation during embryonic development, and both Six1 and Eya2 have been independently implicated in the same types of cancer. Because Six1 and Eya2 are embryonic genes with little expression in adult tissues, inhibitors of their expression/activity are likely to have limited side effects. Our goal is to identify inhibitors of the Six1/Eya interaction for potential cancer therapy. To this end, we have developed a homogenous AlphaScreen assay targeting the Six1/Eya interaction. We performed a large scale HTS of the Molecular Libraries Small Molecule Repository (MLSMR) to identify inhibitors of the Six1/Eya interaction as potential anti-cancer therapeutics. Compounds identified can also be used as chemical probes to better understand the biological functions of Six1 and Eya. NIH Chemical Genomics Center [NCGC] NIH Molecular Libraries Probe Centers Network [MLPCN] MLPCN Grant: DA033147 Assay Submitter (PI): Rui Zhao, University of Colorado Denver
The first step of the 5 uL AlphaScreen assay is to dispense assay buffer (50 mM Tris, pH 8.0, 300 mM NaCl, 0.05% BSA, 0.02% Tween 20, 1 mM TCEP) into a Greiner 1536 white solid bottom microtiter plate (789175-F). Five microliters is added to Column 1, 4 uL is added to Column 2 and 3 uL is added to Columns 3 through 48. A 5X protein solution (250 nM GST-Six1 protein + 500 nM His-tagged Eya2 protein) is mixed and 1 uL is dispensed to Columns 3-48. Using a 1536 pintool, 23 nL of compound is transferred to the assay plate. A solution of 5X AlphaScreen beads is mixed (50 ug/mL Glutathione linked donor beads + Nickel chelated acceptor beads) and 1 uL is dispensed to Columns 2-48. The assay plate is incubated for one hour, with a lid, at 37 deg C in the dark. The plate is read using a Perkin Elmer Envision using an AlphaScreen protocol.
% is set by controls: 0 for no effect and ±100 for the full control effect.

Homeobox protein SIX1 (Homo sapiens) + Protein phosphatase EYA2 (Homo sapiens), sequence (O00167 whole entry, looked up): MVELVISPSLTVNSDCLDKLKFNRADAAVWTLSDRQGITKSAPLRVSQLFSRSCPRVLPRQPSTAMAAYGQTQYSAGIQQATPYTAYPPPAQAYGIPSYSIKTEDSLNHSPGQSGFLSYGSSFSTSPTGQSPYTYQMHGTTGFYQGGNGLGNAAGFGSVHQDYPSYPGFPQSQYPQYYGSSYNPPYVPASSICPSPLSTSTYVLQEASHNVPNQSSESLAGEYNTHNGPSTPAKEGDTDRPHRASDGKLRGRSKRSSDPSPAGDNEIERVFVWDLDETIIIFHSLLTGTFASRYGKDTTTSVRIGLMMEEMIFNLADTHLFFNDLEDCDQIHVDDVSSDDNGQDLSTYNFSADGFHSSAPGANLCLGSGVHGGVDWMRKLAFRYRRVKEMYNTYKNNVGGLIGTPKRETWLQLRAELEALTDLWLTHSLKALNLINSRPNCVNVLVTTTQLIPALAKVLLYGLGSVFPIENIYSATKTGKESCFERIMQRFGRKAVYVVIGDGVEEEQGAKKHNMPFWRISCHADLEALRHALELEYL
Homeobox protein SIX1 (Homo sapiens) + Protein phosphatase EYA2 (Homo sapiens), sequence (Q15475 whole entry, looked up): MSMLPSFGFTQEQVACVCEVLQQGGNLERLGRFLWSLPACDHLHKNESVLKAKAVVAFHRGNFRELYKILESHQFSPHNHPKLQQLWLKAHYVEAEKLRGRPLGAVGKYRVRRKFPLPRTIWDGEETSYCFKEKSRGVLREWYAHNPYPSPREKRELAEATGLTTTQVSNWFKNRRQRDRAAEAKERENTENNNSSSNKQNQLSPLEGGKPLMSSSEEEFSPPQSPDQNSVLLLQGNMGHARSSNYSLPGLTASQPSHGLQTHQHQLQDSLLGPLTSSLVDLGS

First: Cc1ccc(S(=O)(=O)N2[C@@H](Cc3ccccc3)CO[C@H]2CC(=O)OCc2ccccc2)cc1
Second: CC(=O)C[C@@H]1OC[C@H](C)N1S(=O)(=O)c1ccc(C)cc1
The activity change of the first is lower: -3.63% for the first, -0.665% for the second.

Compared with `CCOC(=O)C1C(C)C(C(C)(C)C)N(S(=O)(=O)c2ccc(C)cc2)C1c1ccccc1` (stereo not given), `Cc1ccc(S(=O)(=O)N2CC3C(=O)C[C@@H](c4ccccc4Cl)N(S(=O)(=O)c4ccc(C)cc4)C3CC2c2ccccc2)cc1` (stereo not given in full) is lower in activity change: 6.65% for the first, -4.43% for the second.

First: C=C(C)CNC(=S)N/N=C/c1ccccc1OCC(=O)O
Second: COc1ccc(OC)c(/C=N/NC(=O)c2ccc[n+](CC(=O)c3ccccc3)c2)c1
The activity change of the first is higher: 0.44% for the first, -5.56% for the second.

Compared with `O=C(NCCN1CCOCC1)Nc1cccc(Cl)c1`, `Cc1cccn2c(=O)c3cc(C(=O)NCCN4CCOCC4)c(=N)n(Cc4cccnc4)c3nc12` is lower in activity change: 3.67% for the first, -20.8% for the second.

Compared with `CCOC(=O)[C@]12CCCC=C1N(CCC1=CCCCC1)C(=O)[C@H](CC(=O)N1CCCCC1)C2`, `COC(=O)[C@]12CCCCC=C1N(CCC1=CCCCC1)C(=O)[C@H](CC(=O)N1CCSCC1)C2` is lower in activity change: -1.85% for the first, -5.23% for the second.

Going from `COc1ccc(C(=O)C(OP(=O)(OC)OC)c2ccccc2OC)cc1` (stereo not given) to `CCn1c(/C=N/NC(=O)c2ccc(OC)cc2)nc2ccccc21`, the activity change falls from 2.49% to -12.5%.

Compared with `O=C(COC(=O)Cc1ccc(Br)cc1)Nc1c(F)c(F)c(F)c(F)c1F`, `CC(=NNC(=O)c1ccc2nc[nH]c2c1)c1ccc(Br)cc1` is lower in activity change: 1.31% for the first, 0.936% for the second.

Going from `Brc1ccccc1/C=N/Nc1nc2ccccc2o1` to `Oc1ccc2nc(Cc3ccccc3)[nH]c2c1`, the activity change rises from -4.05% to -2.17%.

Going from `O=C(C[C@H]1CC[C@@H](NC(=O)c2ccncc2)[C@@H](CO)O1)NCC1CC1` to `NC(=O)C1CCN(C(=O)COc2cccc3cccnc23)CC1`, the activity change rises from 8.47% to 8.87%.

Going from `CCCCCCCCN1C(=O)[C@H](CC(=O)NCC23CC4CC(CC(C4)C2)C3)C[C@@]2(C(=O)OC)CCCCC=C12` to `CCOC(=O)[C@]12CCCC=C1N(CCC1=CCCCC1)C(=O)[C@H](CC(=O)NCCCCc1ccccc1)C2`, the activity change falls from -0.139% to -0.886%.

First: O=S1(=O)CC(N2CCSCC2)CN1Cc1cn(Cc2cccc(Cl)c2)nn1 (stereo not given)
Second: COCCCn1cc(CN2CC(N(C)C)CS2(=O)=O)nn1 (stereo not given)
The activity change of the first is lower: 0.627% for the first, 15.9% for the second.

Compared with `CCOc1cccc2c1OC1(CCCCC1)N1N=C(c3cccnc3)CC21` (stereo not given), `Cc1cccc(N(C(=O)c2ccc(CN3CCOCC3)o2)C(C(=O)NC2CCCCC2)c2ccc(F)cc2)c1` (stereo not given) is higher in activity change: -13.8% for the first, 0% for the second.

First: C[C@H]1COc2cc(N3CCSCC3)ccc2S(=O)(=O)N1
Second: CCOC(=O)N1CCN(C(=O)COc2ccc3oc4c(c3c2)CCCC4)CC1
The activity change of the first is higher: 3.55% for the first, -10.2% for the second.

Compared with `COc1ccc(S(=O)(=O)Nc2ccc(F)cc2)c(C)c1C`, `O=S(=O)(NCCOc1cccc2cccnc12)c1ccc(F)cc1` is higher in activity change: -0.291% for the first, 6.83% for the second.

First: Cc1nc2c(OCc3ccc(Cl)cc3Cl)cccn2c1N(C)CC1CC1
Second: Cc1ccc(S(=O)(=O)c2cc3c(=O)n4cccc(C)c4nc3n(CCc3ccccc3)c2=N)cc1C
The activity change of the first is lower: -5.16% for the first, 0.223% for the second.

Going from `Nc1nc2ncccn2c1-c1ccccc1` to `Cc1nc2ccccc2c(C(=O)O)c1-c1ccccn1`, the activity change rises from 3.63% to 7.28%.

Compared with `CCCOc1ccc(Cc2c(O)nc(N)[nH]c2=O)cc1C`, `CCOC(=O)c1c(C)oc2cc(Br)c(OCC(N)=O)cc12` is higher in activity change: -5.12% for the first, 5.69% for the second.

Going from `CC1(C)OC(=O)C2=C(C[C@@H](C3CC3)O[C@H]2CCc2cccc(Cl)c2)O1` to `CCC1OC(C2CC2)CC2=C1C(=O)OC(C)(C)O2` (stereo not given), the activity change falls from 7.67% to -0.697%.

Compared with `CCc1c(-c2ccc(F)cc2)ncn1Cc1cccc(-c2ccccc2)c1`, `CCCCc1c(-c2ccc(Br)cc2)ncn1CCc1ccccc1OC` is higher in activity change: -29.6% for the first, -13.5% for the second.

First: CCCCNC(=O)C[C@@H]1C[C@@]2(C(=O)OC)CC(C)(C)CC=C2N(Cc2ccco2)C1=O
Second: COC(=O)[C@@]12C[C@@H](CC(=O)NCc3cccc(C(F)(F)F)c3)C(=O)N(Cc3ccco3)C1=CCC(C)(C)C2
The activity change of the first is lower: -8.69% for the first, -8.64% for the second.

First: CCCc1c(C(=O)Nc2ccc(F)cc2)cnn1-c1ccccc1
Second: CC1(C)NC(=O)N(CC(=O)Nc2ccc(-c3ccccc3)cc2)C1=O
The activity change of the first is lower: 1.46% for the first, 5.24% for the second.

First: COc1ccc(NC(=O)CCNC(=O)Cn2cnc3sc4c(c3c2=O)CCCC4)cc1OC
Second: COc1ccc(NC(=O)CCCNC(=O)Cn2cnc3sc4c(c3c2=O)CCCC4)cc1OC
The activity change of the first is higher: -2.73% for the first, -5.21% for the second.

Compared with `CO[C@@H]1CN(C)C(=O)c2cc(NC(=O)Nc3cc(F)ccc3F)ccc2OC[C@H](C)N(C(=O)c2ccccn2)C[C@@H]1C`, `Cn1c(SCC(=O)c2ccc(F)cc2)nnc1-c1ccccn1` is higher in activity change: -5.82% for the first, 3.69% for the second.

Compared with `CCOC(=O)N1CCN(C(=O)C[C@@H]2C[C@@]3(C(=O)OC)CC(C)(C)CC=C3N(Cc3ccco3)C2=O)CC1`, `CCC(CC)C(C(=O)NC1CCCC1)N1CCN(c2cc(C)nc3ccccc23)CC1` (stereo not given) is higher in activity change: -1.81% for the first, 0.151% for the second.

First: COc1ccccc1C(=O)NCCC(=O)N(C)Cc1cccnc1
Second: COc1cc(/C=N/NC(=O)c2cccnc2)ccc1OC(=O)c1cccc(Br)c1
The activity change of the first is higher: 6.46% for the first, -6.91% for the second.

Going from `CCCCCNC(=O)C1C(=O)Nc2ccccc2C(=O)N1C(C)(C)C` (stereo not given) to `COC(=O)[C@@]1(Sc2ccc(C)cc2)CC(=O)N(c2cccc(SC)c2)[C@@H]1c1ccccc1`, the activity change falls from 1.59% to -16.4%.

Compared with `Nc1ncnc2c1ncn2[C@@H]1O[C@H](CNCc2cccn2-c2nccs2)[C@@H](O)[C@H]1O`, `c1ccc(-c2nccc(-c3ccc(-n4cnc5ccccc54)cc3)n2)nc1` is lower in activity change: 0.147% for the first, -10.5% for the second.

First: CCC(c1nc2ccccc2[nH]1)n1c(=O)c(-c2cccs2)nc2ccccc21 (stereo not given)
Second: Cc1cccc(C)c1NC(=O)C(c1cccc2ccccc12)n1c(=O)c(-c2ccco2)nc2ccccc21 (stereo not given)
The activity change of the first is higher: 9.68% for the first, -22.2% for the second.

Compared with `CC/C(O)=N\S(=O)(=O)c1ccc(N=NN(C)C)cc1`, `Cc1ccc(S(=O)(=O)N[C@H]2CCC[C@@H]2O)cc1` is higher in activity change: 0% for the first, 7.33% for the second.

Compared with `CC1Cc2[nH][nH]c(=O)c2C(C2CC2)O1` (stereo not given), `Cc1ccc(S(=O)(=O)NC2CCCCCC2)cc1` is higher in activity change: -3.07% for the first, 8.84% for the second.

First: Cc1ccc(S(=O)(=O)N2CCC(N3CCCCCC3)CC2)cc1
Second: O=S(=O)(c1ccc(F)cc1)N1CC=C(c2ccccc2)CC1
The activity change of the first is lower: -10.2% for the first, 11.2% for the second.

Compared with `Cn1c(CC(=O)Nc2ccccc2)nnc1SCC(=O)c1ccccc1`, `C/C(=N/Nc1ccc(Cl)cc1)c1cnnc(-c2ccccc2)n1` is higher in activity change: 3.83% for the first, 9.69% for the second.

Going from `COc1ccc(OC)c(CN2C(=O)CCC2(C)c2nnnn2Cc2ccccc2)c1` (stereo not given) to `COc1ccc2c(c1)c(C(=O)N/N=C/c1cccs1)c(C)n2C`, the activity change falls from 0.523% to -4.11%.

Compared with `COc1cc(C(=O)Nc2ncccc2C)ccc1OCC(=O)N1CCOCC1`, `COc1ccc(C(C(=O)Nc2c(C)cccc2C)N2CCN(c3ccc(C)cc3)CC2)cc1` (stereo not given) is lower in activity change: 7.15% for the first, -4.54% for the second.

First: Fc1ccccc1Cc1ccc(Cl)nn1
Second: CC(C)OC(=O)CC(=O)CC(O)c1cccc([N+](=O)[O-])c1 (stereo not given)
The activity change of the first is higher: 4.04% for the first, -3.63% for the second.

Compared with `COc1ccc(/C=N/NC(=O)C2CC2)c(OC)c1OC`, `COc1ccc2c(c1)N(C)/C(=C1/SC(=S)N(NC(C)=O)C1=O)S2` is lower in activity change: 3.31% for the first, -8.77% for the second.

`CCOc1cccc(/C=N/NC(=S)NCCN2CCOCC2)c1O` was tested, and the activity change was -92.1% (active).
`Oc1ccc(/C=N/Nc2nc(-c3ccccc3F)nc3ccccc23)c(O)c1` was tested, and the activity change was -71.7% (active).
With `Cc1nc2ccccc2nc1N/N=C/c1ccc(O)cc1O` the activity change was -69.1% (active).
With `COc1cc(N2CCCC2)c(OC)cc1/C=C(/C#N)c1cccc(Br)c1` the activity change was -67% (active).
In the case of `O=C(Nc1ccccc1)Oc1cccc2cccnc12`, the activity change is reported as -91.9% (active).
With `COc1ccc(/C=N/Nc2ncnc3sc4c(c23)CCCC4)cc1O` the activity change was -78.1% (active).
`COc1ccc2c(c1)c(=Cc1ccc(N(C)C)cc1)c1cc(-c3ccccc3)[n+](C)n12` was tested, and the activity change was -69.4% (active).
`COc1ccc(CCn2c(=N)c(C(=O)NCc3ccco3)cc3c(=O)n4cccc(C)c4nc32)cc1` was tested, and the activity change was -68.6% (active).
`CCOC(=O)c1c(C)oc2ccc(OCC(=O)N(CC)CC)cc12` was tested, and the activity change was -68.9% (active).
With `CN(C)N=Nc1ccc2nc[nH]c2c1` the activity change was -72.7% (active).
For `Cc1cc(C)nc(N/N=C/c2c(CO)cnc(C)c2O)n1`, the activity change was -75.1% (active).
For `Cc1ccc(S(=O)(=O)n2oc(=O)c(C3CCCCC3)c2N)cc1`, the activity change was -78.3% (active).
For `Cn1c(CNc2nc(-c3ccccc3)cs2)nnc1SCC(=O)c1ccccc1`, the activity change was -73.7% (active).
In the case of `Oc1cccc(/C=N/Nc2ccc(Cl)nn2)c1O`, the activity change is reported as -85.5% (active).
For `C/C(=N\Nc1ccc(Cl)nn1)c1ccccc1O`, the activity change was -71.4% (active).
`COc1cccc(/C=N\NC(=O)C2=NNC(=O)C2C)c1O` (stereo not given) was tested, and the activity change was -90.9% (active).
In the case of `COc1cccc(/C=N/NC(=O)c2[nH]nc3c2CCc2ccccc2-3)c1O`, the activity change is reported as -65.7% (active).
With `CC(C)(C)Nc1nc(-c2ccccn2)nc2ccccc12` the activity change was -89.4% (active).
